In PubChem BioAssay one finds composite z-score and z-score data, which are given here for five molecules.

The source made the active and inactive calls.

The test system of test [1] is PRMT1 (protein arginine N-methyltransferase 1). Briefly: PRMT1 binders on small-molecule microarrays, primary screen, biochemical, small-molecule microarray, 635 nm fluorescence (AID 1088).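 Note: binding of Prmt1 protein to compounds spotted on small-molecule microarray slides.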 As to conditions: small-molecule microarray binding, higher = more signal.
Test [2] can be described thus: yeast growth modulation, basal conditions, primary screen, YJM789 clinical isolate, OD600, 24 h (AID 1089).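 Note: growth of clinical yeast isolate S. cerevisiae YJM 789 seeded 1000 cells per well; test concentration not given here.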 As to conditions: S. cerevisiae YJM789 growth, higher = more signal, called active from +8 up or from −8 down.
The nature of test [3]: fission yeast growth modulation, primary screen, strain 972, OD600, 24 h, no modulator (AID 1090).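 Note: basal condition with compound alone and no growth modifier present; test concentration not given here.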 As to conditions: S. pombe 972 growth, higher = more signal, called active from +8 up or from −8 down.
Test [4] is described as follows: S. cerevisiae growth modulation with rapamycin, primary screen, strain BY4716, OD600, 96 h (AID 1091). Note: test concentration not given here. As to conditions: higher = more signal, called active from +8 up or from −8 down.
The target of test [5] is Torsin-1A-interacting protein 2 (Homo sapiens) (UniProt Q8NFQ8). The test is described as follows: LULL1 binders on small-molecule microarray, primary screen, cell lysate, human LULL1 lysate, 635/667 nm fluorescence (AID 1092).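 Note: probe is lysate of COS7 cells overexpressing human LULL1; score merges per-feature 667 nm fluorescence with signal-to-noise.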 As to conditions: hLULL1 lysate binding, 635 nm fluorescence, higher = more signal.
Sequence of Torsin-1A-interacting protein 2 (Homo sapiens) (Q8NFQ8 whole entry, looked up): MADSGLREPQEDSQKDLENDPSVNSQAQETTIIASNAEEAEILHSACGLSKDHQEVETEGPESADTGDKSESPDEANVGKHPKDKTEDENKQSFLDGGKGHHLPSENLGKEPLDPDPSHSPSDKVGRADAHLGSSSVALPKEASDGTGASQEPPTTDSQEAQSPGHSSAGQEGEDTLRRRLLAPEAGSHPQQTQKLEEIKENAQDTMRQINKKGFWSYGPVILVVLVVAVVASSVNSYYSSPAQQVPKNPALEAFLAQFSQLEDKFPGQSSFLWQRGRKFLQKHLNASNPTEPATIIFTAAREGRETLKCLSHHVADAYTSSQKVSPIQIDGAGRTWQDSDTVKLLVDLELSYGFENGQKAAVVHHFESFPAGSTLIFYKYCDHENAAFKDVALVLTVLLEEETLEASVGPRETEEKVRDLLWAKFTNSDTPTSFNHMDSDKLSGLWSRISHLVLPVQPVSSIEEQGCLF
A short description of test [6]: E. coli growth modulation, two-sided OD650, primary screen, E. coli filamentation project, strain DRC41, 24 h (AID 1093).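 Note: MC1000 strain lacking acrAB efflux and sulA so SOS filamentation is blocked; test concentration not given here.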 As to conditions: OD650, 24 h, higher = more signal, called active from +8 up or from −8 down.
Test [7] is described as follows: small-molecule microarray binders of probe aLefty2, primary screen, biochemical, biotinylated probe, 635/667 nm fluorescence (AID 1094).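 Note: score merges spot fluorescence near 667 nm with spot signal-to-noise ratio.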 As to conditions: higher = more signal.
Test [8] has as its system Noggin (protein binding on small-molecule microarray). Briefly: Noggin binders on small-molecule microarray, primary screen, biochemical, 635/667 nm fluorescence (AID 1095).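 Note: score merges 667 nm feature fluorescence with signal to noise over triplicate slides.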 As to conditions: 635 nm fluorescence, higher = more signal.
For test [9], the target named is Neurogenic locus notch homolog protein 3 (Homo sapiens) (UniProt Q9UM47). Briefly: NOTCH3 binders on small-molecule microarray, primary screen, biochemical, 635/667 nm fluorescence (AID 1096). As to conditions: NOTCH3 binding, 635 nm fluorescence, higher = more signal.
Sequence of Neurogenic locus notch homolog protein 3 (Homo sapiens) (Q9UM47 whole entry, looked up): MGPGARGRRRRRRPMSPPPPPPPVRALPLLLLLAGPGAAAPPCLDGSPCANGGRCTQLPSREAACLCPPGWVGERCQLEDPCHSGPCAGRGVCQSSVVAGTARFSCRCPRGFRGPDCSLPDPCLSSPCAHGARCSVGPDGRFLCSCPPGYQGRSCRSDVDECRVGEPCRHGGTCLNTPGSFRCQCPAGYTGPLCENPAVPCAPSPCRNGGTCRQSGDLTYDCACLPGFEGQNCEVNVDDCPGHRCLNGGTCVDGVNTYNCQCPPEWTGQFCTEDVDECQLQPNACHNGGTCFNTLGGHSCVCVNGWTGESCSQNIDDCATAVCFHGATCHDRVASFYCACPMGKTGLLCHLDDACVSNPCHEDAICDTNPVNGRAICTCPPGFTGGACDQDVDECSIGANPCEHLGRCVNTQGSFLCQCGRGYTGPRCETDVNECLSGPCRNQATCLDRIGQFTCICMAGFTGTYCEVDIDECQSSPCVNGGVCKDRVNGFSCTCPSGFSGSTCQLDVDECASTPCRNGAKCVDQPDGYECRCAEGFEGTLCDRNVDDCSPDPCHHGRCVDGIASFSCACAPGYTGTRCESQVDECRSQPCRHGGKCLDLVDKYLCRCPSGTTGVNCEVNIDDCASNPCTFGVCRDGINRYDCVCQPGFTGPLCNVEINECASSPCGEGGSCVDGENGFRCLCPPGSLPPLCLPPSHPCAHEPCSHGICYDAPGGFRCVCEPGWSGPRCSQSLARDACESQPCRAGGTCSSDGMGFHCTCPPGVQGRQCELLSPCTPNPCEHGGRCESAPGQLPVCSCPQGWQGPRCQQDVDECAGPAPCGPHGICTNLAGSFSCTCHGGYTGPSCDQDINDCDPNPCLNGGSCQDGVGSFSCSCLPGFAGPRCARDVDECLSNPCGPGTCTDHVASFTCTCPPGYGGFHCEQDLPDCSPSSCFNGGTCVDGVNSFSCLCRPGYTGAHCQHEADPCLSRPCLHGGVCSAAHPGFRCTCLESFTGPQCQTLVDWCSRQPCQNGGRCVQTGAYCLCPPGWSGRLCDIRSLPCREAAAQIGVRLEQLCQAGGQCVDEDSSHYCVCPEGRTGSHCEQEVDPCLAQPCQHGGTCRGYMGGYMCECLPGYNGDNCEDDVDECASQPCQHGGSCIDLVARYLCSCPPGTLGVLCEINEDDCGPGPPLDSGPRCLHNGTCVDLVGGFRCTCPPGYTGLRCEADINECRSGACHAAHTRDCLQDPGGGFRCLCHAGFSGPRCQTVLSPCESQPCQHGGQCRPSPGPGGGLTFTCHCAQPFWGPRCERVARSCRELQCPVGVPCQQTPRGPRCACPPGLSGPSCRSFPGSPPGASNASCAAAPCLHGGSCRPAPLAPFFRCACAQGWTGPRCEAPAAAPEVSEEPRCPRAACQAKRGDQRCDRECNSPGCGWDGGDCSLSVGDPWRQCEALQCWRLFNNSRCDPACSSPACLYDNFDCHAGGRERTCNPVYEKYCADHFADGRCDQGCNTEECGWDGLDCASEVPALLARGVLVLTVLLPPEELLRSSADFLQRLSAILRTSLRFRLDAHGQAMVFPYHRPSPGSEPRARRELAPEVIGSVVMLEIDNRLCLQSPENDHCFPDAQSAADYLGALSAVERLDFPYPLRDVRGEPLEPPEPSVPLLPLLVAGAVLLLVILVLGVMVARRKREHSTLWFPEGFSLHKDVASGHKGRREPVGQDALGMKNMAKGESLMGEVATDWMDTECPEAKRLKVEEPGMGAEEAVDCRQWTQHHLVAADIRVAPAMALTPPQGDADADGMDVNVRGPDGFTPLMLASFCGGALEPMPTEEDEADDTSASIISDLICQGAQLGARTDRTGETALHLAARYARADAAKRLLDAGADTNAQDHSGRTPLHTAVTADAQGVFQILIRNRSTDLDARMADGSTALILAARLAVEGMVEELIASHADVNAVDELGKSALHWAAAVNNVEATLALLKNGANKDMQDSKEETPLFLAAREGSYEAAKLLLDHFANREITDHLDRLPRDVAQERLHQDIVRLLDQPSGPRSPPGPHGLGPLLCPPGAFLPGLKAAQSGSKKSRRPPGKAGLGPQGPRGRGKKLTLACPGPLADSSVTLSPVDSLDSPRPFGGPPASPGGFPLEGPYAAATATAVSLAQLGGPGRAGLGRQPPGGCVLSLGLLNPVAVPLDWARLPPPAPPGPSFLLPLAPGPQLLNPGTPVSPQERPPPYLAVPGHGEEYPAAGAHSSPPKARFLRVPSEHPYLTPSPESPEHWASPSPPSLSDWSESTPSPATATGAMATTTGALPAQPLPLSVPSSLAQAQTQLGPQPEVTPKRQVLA
A short description of test [10]: small-molecule microarray binders of probe aEGFR, primary screen, biochemical, biotinylated probe, 635/667 nm fluorescence (AID 1097).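 Note: probe is a biotinylated anti-EGFR antibody binding compounds printed on slides; score combines fluorescence near 667 nm and signal to noise of each spot.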 As to conditions: higher = more signal.
Test [11] concerns Plasmodium falciparum Sir2 (PF13_0152, Sir2A). Briefly: pfSir2 binders on small-molecule microarrays, primary screen, biochemical, small-molecule microarray, 635 nm fluorescence (AID 1098).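 Note: score merges spot fluorescence intensity with its signal-to-noise ratio.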 As to conditions: small-molecule microarray binding, fluorescence 635 nm; higher = more signal.
A short description of test [12]: small-molecule microarray binders of probe aDKK1, primary screen, biochemical, biotinylated probe, 635/667 nm fluorescence (AID 1099).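 Note: score merges 667nm spot fluorescence with signal to noise across triplicate slides; reference of the scale not given here.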 As to conditions: higher = more signal.
Test [13] in a line: small-molecule microarray binders of probe aCHRDL2, primary screen, biochemical, biotinylated probe, 635/667 nm fluorescence (AID 1100). As to conditions: higher = more signal.
Test [14] can be described thus: splicing luciferase reporter signal modulators, primary screen, spliceosome inhibition project, cell-based, HEK293, splice +/- reporter (AID 1101).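 Note: HEK293 cells carrying a splicing-competent luciferase reporter gene; test concentration not given here.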 As to conditions: luminescence, 24 h, higher = more signal, called active from +8 up or from −8 down. For orientation: Reporter assays use an easily measured gene product as a stand-in for the process of interest.
Test [15] deals with Fibroblast growth factor 10 (Homo sapiens) (UniProt O15520). Briefly: FGF10 binders on small-molecule microarrays, primary screen, biochemical, small-molecule microarray, 635 nm fluorescence (AID 1102). As to conditions: FGF10 binding, fluorescence 635 nm, higher = more signal.
Sequence of Fibroblast growth factor 10 (Homo sapiens) (O15520 whole entry, looked up): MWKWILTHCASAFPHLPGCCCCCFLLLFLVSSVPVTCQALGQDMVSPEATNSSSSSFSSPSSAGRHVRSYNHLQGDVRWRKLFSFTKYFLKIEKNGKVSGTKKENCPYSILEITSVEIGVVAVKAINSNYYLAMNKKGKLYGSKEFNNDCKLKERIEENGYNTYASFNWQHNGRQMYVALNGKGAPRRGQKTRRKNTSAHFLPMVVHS
Test [16] concerns glycogen synthase kinase-3 (GSK3A per assay name; protocol says GSK3B). The test is described as follows: GSK3 binders on small-molecule microarrays, primary screen, biochemical, small-molecule microarray, 635 nm fluorescence, GSK3A (AID 1103). Note: the record names both GSK3A and GSK3B. As to conditions: small-molecule microarray binding, fluorescence 635 nm; higher = more signal.
For test [17], the target named is Epidermal growth factor receptor (Homo sapiens) (UniProt P00533). The test is described as follows: EGFR binders on small-molecule microarrays, primary screen, biochemical, small-molecule microarray, 635 nm fluorescence (AID 1104).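 Note: score merges 667 nm emission intensity with spot signal to noise over triplicate slides.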 As to conditions: EGFR binding, higher = more signal.
Sequence of Epidermal growth factor receptor (Homo sapiens) (P00533 whole entry, looked up): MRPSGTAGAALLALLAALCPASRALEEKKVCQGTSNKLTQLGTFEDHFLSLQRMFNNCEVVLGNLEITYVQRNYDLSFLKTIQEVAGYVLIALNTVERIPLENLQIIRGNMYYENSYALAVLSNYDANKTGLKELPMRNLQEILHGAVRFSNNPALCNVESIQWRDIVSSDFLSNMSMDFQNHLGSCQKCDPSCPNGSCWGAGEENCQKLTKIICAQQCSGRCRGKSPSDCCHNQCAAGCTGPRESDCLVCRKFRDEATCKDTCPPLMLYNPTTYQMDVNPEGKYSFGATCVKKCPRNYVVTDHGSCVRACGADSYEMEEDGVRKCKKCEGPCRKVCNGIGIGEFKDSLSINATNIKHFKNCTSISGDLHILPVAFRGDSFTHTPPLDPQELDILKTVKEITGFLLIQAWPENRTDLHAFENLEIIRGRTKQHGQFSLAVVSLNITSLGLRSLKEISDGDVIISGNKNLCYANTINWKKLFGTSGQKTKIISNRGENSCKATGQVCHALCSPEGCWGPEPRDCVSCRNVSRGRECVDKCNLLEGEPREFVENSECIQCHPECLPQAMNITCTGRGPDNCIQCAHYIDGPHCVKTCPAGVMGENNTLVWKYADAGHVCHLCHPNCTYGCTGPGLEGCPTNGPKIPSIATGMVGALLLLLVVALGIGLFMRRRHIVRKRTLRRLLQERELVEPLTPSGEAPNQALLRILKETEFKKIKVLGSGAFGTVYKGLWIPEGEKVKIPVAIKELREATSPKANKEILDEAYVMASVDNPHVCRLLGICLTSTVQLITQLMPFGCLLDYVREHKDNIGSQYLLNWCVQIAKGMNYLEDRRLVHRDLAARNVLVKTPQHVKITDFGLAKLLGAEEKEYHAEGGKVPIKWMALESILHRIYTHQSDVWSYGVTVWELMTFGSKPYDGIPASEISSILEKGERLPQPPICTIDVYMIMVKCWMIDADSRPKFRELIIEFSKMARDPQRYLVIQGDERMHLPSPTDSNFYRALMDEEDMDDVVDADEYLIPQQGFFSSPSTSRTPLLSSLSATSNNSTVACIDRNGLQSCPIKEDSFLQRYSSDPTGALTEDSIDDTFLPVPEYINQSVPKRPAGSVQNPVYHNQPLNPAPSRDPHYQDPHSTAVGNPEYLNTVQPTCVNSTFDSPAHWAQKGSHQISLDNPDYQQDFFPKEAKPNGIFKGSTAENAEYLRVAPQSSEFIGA
Test [18] addresses Follistatin-related protein 3 (Homo sapiens) (UniProt O95633). The test is described as follows: FSTL3 binders on small-molecule microarrays, primary screen, biochemical, small-molecule microarray, 635 nm fluorescence (AID 1105).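 Note: score merges emission near 667 nm and signal to noise per printed spot across three slides.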 As to conditions: FSTL3 binding, higher = more signal.
Test [19] concerns the target Dickkopf-related protein 1 (Homo sapiens) (UniProt O94907). Briefly: DKK1 binders on small-molecule microarrays, primary screen, biochemical, small-molecule microarray, 635 nm fluorescence scan (AID 1106).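 Note: score merges emission near 667 nm with signal to noise over three replicate slides.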 As to conditions: DKK1 binding, higher = more signal.
The test system of test [20] is Inhibin beta A chain (activin A). The test is described as follows: INHBA (activin A) binders on microarrays, primary screen, biochemical, small-molecule microarray, 635 nm fluorescence scan (AID 1107).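 Note: mouse activin A protein probed at 4.33 µg/mL on printed slides; score merges bound-protein fluorescence near 667 nm with spot signal-to-noise.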 As to conditions: small-molecule microarray binding, higher = more signal.

Sequence of Follistatin-related protein 3 (Homo sapiens) (O95633 whole entry, looked up): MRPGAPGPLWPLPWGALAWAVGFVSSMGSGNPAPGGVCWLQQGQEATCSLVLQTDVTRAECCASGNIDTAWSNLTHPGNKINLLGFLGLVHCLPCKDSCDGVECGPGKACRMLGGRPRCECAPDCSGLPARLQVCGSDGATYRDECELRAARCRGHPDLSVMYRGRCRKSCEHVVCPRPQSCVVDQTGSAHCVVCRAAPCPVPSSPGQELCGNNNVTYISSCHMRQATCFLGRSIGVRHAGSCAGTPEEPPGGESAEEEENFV
Sequence of Dickkopf-related protein 1 (Homo sapiens) (O94907 whole entry, looked up): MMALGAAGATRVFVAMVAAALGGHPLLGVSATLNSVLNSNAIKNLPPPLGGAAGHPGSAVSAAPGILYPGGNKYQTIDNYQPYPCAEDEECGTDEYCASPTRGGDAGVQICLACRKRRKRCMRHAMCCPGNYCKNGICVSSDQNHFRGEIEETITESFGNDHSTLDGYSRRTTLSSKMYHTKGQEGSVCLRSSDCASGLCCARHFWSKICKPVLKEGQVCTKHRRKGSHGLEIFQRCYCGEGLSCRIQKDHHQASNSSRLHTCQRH

Turning to `C=C(COC)/C(=C/C[C@H](OC(C)=O)c1ccccc1OCCO)c1cnc2ccccc2c1`, the composite z-score in test [1] was 0.826; in [5], 1.76; in test [7], -0.171; in test [8], 0.556; in test [9], 0.76; in test [10], 0.436. The composite z-score was 0.279 in [11]; -0.0732 in [12]; -0.0887 in [13]; 1.16 in test [15]; 0.521 in [16]; 0.486 in test [17]. The composite z-score in test [18] was 1.41; in [19] it was 0.743; in test [20], 1.85. For the same molecule, the z-score in test [2] was -0.837 (inactive); in test [3], 0.14 (inactive); in test [4], 1.29 (inactive); in test [6], 0.223 (inactive); in test [14] it was 0.11 (inactive).
As to `CCOC(=O)C[C@H]1[C@H](OC(=O)c2ccc(C(=O)c3ccccc3)cc2)[C@@H](NC(=O)c2ccc3ccccc3n2)c2cc(OCCCO)ccc2N1C(=O)c1ccc2ccccc2n1`, the composite z-score was 0.424 in test [1]; 1.34 in test [5]; 0.109 in [7]; 0.192 in [8]; 0.486 in test [9]; 0.0746 in test [10]. For the same molecule, the composite z-score was 0.143 in test [11]; 0.492 in [12]; 0.661 in test [13]; 0.418 in [15]; 0.232 in [16]; 0.703 in [17]. For the same molecule, the composite z-score worked out at 0.154 in [18], 0.0952 in test [19] and 0.41 in test [20]. The z-score in [2] is 0.179 (inactive); in [3] it was 0.0242 (inactive); in [4], 0.418 (inactive); in [6], 1.12 (inactive); in test [14], -0.679 (inactive).
`O=C1O[C@H](c2ccccc2)[C@H](c2ccccc2)N2[C@H]1[C@@H](C(=O)Nc1nc3ccccc3s1)[C@]1(C(=O)Nc3ccc(C#CC4=CCCCC4)cc31)[C@H]2c1ccc(OCCO)cc1`: the composite z-score was 1.55 in test [1]; 3.26 in test [5]; 0.291 in test [7]; 0.715 in test [8]; 1.07 in test [9]; -0.118 in test [10]. In addition, the composite z-score in test [11] is 0.956; in [12], -0.004; in [13], 0.54; in [15], 1; in test [16], 1.3; in test [17], 0.202. Besides, the composite z-score in test [18] amounted to 0.891; in [19], 0.779; in test [20], 0.881. Further, the z-score was 1.79 (inactive) in test [2]; 1.42 (inactive) in test [3]; 1.54 (inactive) in test [4]; 0.476 (inactive) in test [6]; -0.718 (inactive) in [14].
As for `CCCCN1CC=CC23O[C@@H]4/C=C\CCCOC(=O)C4[C@H]2C(=O)N(C(C)CO)[C@@H]3C1=O` (stereo not given in full), the composite z-score is -0.376 in test [1]; -0.0431 in [5]; -0.282 in test [7]; 0.16 in [8]; -0.0087 in test [9]; -0.233 in test [10]. Besides, the composite z-score in test [11] was 1.62; in [12], -0.292; in test [13] it was -0.305; in test [15], -0.319; in [16], -0.969; in [17], -0.154. In addition, the composite z-score in test [18] is -0.43; in test [19] it was 0.326; in test [20], 0.788. In addition, the z-score was -0.0849 (inactive) in test [2]; -0.958 (inactive) in test [3]; -0.417 (inactive) in test [4]; 0.315 (inactive) in test [6]; -0.577 (inactive) in test [14].
With `NC(=O)NCC#Cc1ccc2c(c1)[C@]1(C(=O)N2)[C@H](c2ccc(O)cc2)N2[C@H](c3ccccc3)[C@H](c3ccccc3)OC(=O)[C@H]2[C@@H]1C(=O)N1CCN(c2ncccn2)CC1`, the composite z-score in [1] is 1.01; in [5], 1.45; in [7], 0.28; in test [8], -0.228; in test [9] it was -0.334; in [10], 0.0193. Besides, the composite z-score in test [11] is 0.681; in [12] it was 0.337; in [13] it was 0.372; in test [15], 0.602; in test [16] it was -0.398; in test [17], -0.232. For the same molecule, the composite z-score in [18] is -0.483; in test [19], -0.122; in [20] it was 0.862. Besides, the z-score was 0.113 (inactive) in test [2]; -0.923 (inactive) in test [3]; 1.6 (inactive) in test [4]; 1.1 (inactive) in test [6]; -0.0492 (inactive) in test [14].
